Test results taken from PubChem BioAssay (Tox21).
Records with an inconclusive call do not appear. Values without a mark were called inactive. Calls of active or inactive are those of the source. The call rests on the fitted dose curve; in most records, active means well fitted cell-killing curve with a large enough effect in the repeat runs; inconclusive means weak or mixed curves, or effect the other way; inactive means no such curve, though single readings can be large or run the other way.

assay: qHTS assay for small molecule activators of the heat shock response signaling pathway - cell viability counter screen (AID 743209); settings: HSE-bla HeLa viability, CellTiter-Glo luminescence, 5 h; series mostly up to 62.6 µM; activity change, negative = cytotoxicity: at the top concentration; further: nearly all actives have a fitted effect of over 50% in size
Source text: U.S. Tox21 Program National Center for Advancing Translational Sciences [NCATS] NIH Chemical Genomics Center [NCGC] U.S. Environmental Protection Agency [EPA] National Institutes of Environmental Health Sciences [NIEHS] National Toxicology Program [NTP] U.S. Food and Drug Administration [FDA] Tox21 Assay Overview: Various chemicals, environmental and physiological stress conditions may lead to the activation of heat shock response/ unfolded protein response (HSR/UPR). There are three heat shock transcription factors (HSFs) (HSF-1, -2, and -4) mediating transcriptional regulation of the human HSR. To identify the compounds that activate HSR signaling, HSE-bla HeLa cell line (Invitrogen, Carlsbad, CA, USA) containing a beta-lactamase reporter gene under the control of the heat shock response elements was used to screen Tox21 10K compound library. The cytotoxicity of the Tox21 compound library against the HSE-bla HeLa cell line was tested in parallel by measuring the cell viability using CellTiter-Glo assay (Promega, Madison, WI) in the same wells.
Tox21 Assay Protocol Summary: The CellSensor HSE-bla HeLa cells (Invitrogen, Carlsbad, CA, USA) were dispensed at 1500 cells/6uL/well into 1536-well black wall/clear bottom plates using a Multidrop combi (Thermo Fisher Scientific, Waltham, MA) dispenser. After the assay plates were incubated at 37 C and 5% CO2 overnight, 23 nL of compounds dissolved in DMSO, positive controls or DMSO only was transferred to the assay plate by a Pintool station (Kalypsys, San Diego, CA). The plates were incubated at 37 C for 5 h. After 1 uL of LiveBLAzerTM B/G FRET substrate was added using a Flying Reagent Dispenser (FRD, Beckman Coulter, Indianapolis, IN, USA), the plates were incubated at room temperature for 2.5 h, and fluorescence intensity was measured by an Envision plate reader (PerkinElmer, Shelton, CT). For cell viability readout that measures cytotoxicity, 3 ul/well of CellTiter-Glo reagent was added into the assay plates using a FRD. After 30 min incubation at room temperature, the luminescence intensity in the plates was measured using a ViewLux (PerkinElmer) plate reader.
On the % scale 0 is the no-effect control and ±100 the full control effect; potency means the concentration at half of the fitted maximal effect.

SMILES	activity change, negative = cytotoxicity	Potency
O=C(O)CCCCCCCCCCCBr	-5.09%	–
Cc1cccc(N(C)C(=S)Oc2ccc3c(c2)CCC3)c1	-2.03%	–
NC(=O)c1ccncc1	-0.141% [at 81.1 µM]	–
C/C=C/C=C/C=O	-0.383%	–
C[C@]1(Cn2ccnn2)[C@H](C(=O)O)N2C(=O)C[C@H]2S1(=O)=O	6.68%	–
CCCCOc1ccc(OCCCN2CCOCC2)cc1	1.01%	–
Cc1ccccc1N=C(N)Nc1ccccc1C	3.69%	–
C/C=C(/C(=C/C)c1ccc(O)cc1)c1ccc(O)cc1	-26.5%	–
CCCCCCCCN	-2.08%	–
C[C@@H](CN(C)C)CN1c2ccccc2Sc2ccccc21	20%	–
CC(C)(c1ccccc1)c1ccccc1	4.97%	–
O=C(CCc1ccc(O)cc1)c1c(O)cc(O)cc1O	-8.28% [at 81.1 µM]	–
CC(CC1c2ccccc2CCc2ccccc21)CN(C)C (stereo not given)	-9.4%	–
COC(=O)c1nc(Cl)c(Cl)nc1N	–	5.31 µM (active)
Oc1cccc(O)c1O	17.3%	–
c1ccc2sc(SN(C3CCCCC3)C3CCCCC3)nc2c1	2.86% [at 81.1 µM]	–
OCCN1CCN(CCCN2c3ccccc3Sc3ccc(Cl)cc32)CC1	-17.2%	–
O=C(CCCN1CC=C(n2c(=O)[nH]c3ccccc32)CC1)c1ccc(F)cc1	-29.4%	–
CN1C[C@H](C(=O)N[C@]2(C)O[C@@]3(O)[C@@H]4CCCN4C(=O)[C@H](Cc4ccccc4)N3C2=O)C[C@@H]2c3cccc4[nH]cc(c34)C[C@H]21	-4.06%	–
CCC(C)COC(=O)CC(C)C (stereo not given)	-4.52%	–

SMILES	activity change, negative = cytotoxicity	Potency
COc1ccccc1N1CCN(CC(O)COc2cccc3ccccc23)CC1 (stereo not given)	6.63%	–
CC1=C(Br)C(=O)C(Br)=C/C1=C(/c1ccccc1S(=O)(=O)O)c1cc(Br)c(O)c(Br)c1C	7.35%	–
CCCCCC[C@@H](O)C/C=C\CCCCCCCC(=O)OCC(O)CO (stereo not given in full)	5.88%	–
O=C1c2ccccc2C(=O)C1c1nc2ccccc2c(Br)c1O	12.1%	–
CO/N=C(/C(=O)N[C@@H]1C(=O)N2C(C(=O)O)=C(COC(N)=O)CS[C@H]12)c1ccco1	15.8%	–
N#CCCN(CCO)CCO	-11.6%	–
CC(=O)NC1(c2cccc(F)c2)CCN(CC[C@@]2(c3ccc(Cl)c(Cl)c3)CN(c3ccccc3)C(=O)CO2)CC1	-1.17%	–
C[C@H]1c2cccc(O)c2C(O)=C2C(=O)[C@]3(O)C(O)=C(C(N)=O)C(=O)[C@@H](N(C)C)[C@@H]3[C@@H](O)[C@@H]21	-0.799%	–
Cc1ccc(CO)cc1	-1.04% [at 81.1 µM]	–
N#CCc1ccc(Cl)cc1Cl	4%	–
Oc1ccc(Cl)c2cccnc12	3.81%	–
O=C1C(=O)c2ccccc2C(O)=C1C1CCC(c2ccc(Cl)cc2)CC1 (stereo not given)	-12.9%	–
Cc1cscn1	-1.32%	–
CCOC(=O)c1ccc(I)cc1	1.46% [at 81.1 µM]	–
c1cc(N(CC2CO2)CC2CO2)ccc1Cc1ccc(N(CC2CO2)CC2CO2)cc1 (stereo not given)	-10.6%	–
CCOc1ccccc1O[C@H](c1ccccc1)[C@H]1CNCCO1	8.8%	–
CCC(C)(C)OC	3.24%	–
CC(=O)Nc1cc(S(=O)(=O)O)cc2cc(S(=O)(=O)O)c(N=Nc3ccccc3)c(O)c12	4.74%	–
COc1ccc(OC(=O)N(CC(=O)O)Cc2ccc(OCCc3nc(-c4ccccc4)oc3C)cc2)cc1	-10.3%	–
CNC(=O)c1cnn(-c2nc(N)c3ncn([C@@H]4O[C@H](CO)[C@@H](O)[C@H]4O)c3n2)c1	0.644%	–
